Source: PubChem BioAssay
Several values for one entry are separate records, joined by “and”; a condition that tells them apart may be missing. Equal entries are not always repeated. Activity calls are given as the source filed them.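 How the source made its calls, unless noted: active means thallium flux through the channel raised or lowered by more than 3 SD from vehicle-only wells, actives on both sides; inactive means the rest.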

Key:
[1] = liver-stage malaria parasite growth inhibition, primary screen, cell-based, HepG2, luciferase luminescence, HepG2 viability (AID 624349; in the data active means parasite load remaining mostly below about 12%, no sharp cut-off; inactive means mostly above about 10%;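 further: 100% = mean of DMSO negative control wells on the same plate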); settings: P. berghei liver stage in HepG2, luciferase luminescence, concentration not given here; parasite load remaining: stronger effect = lower value; viability: measured here: HepG2 viability without parasites
[2] = Cy5 fluorescence interference with SSB-bound oligo, artefact control for HCV NS3 helicase inhibitor project, biochemical, NIH Clinical Collection, E. coli SSB (AID 743268; call rule not given here)
[3] = test system: Hepatitis C virus NS3 helicase; assay: HCV NS3 helicase inhibitors, primary screen, biochemical, fluorescence polarization, NIH Clinical Collection (AID 743270; call rule not given here); settings: NS3 helicase binding to Cy5-dT15 DNA, stronger effect = higher value, concentration not given here
[4] = target: Single-stranded DNA-binding protein (Escherichia coli (strain K12)) (UniProt P0AGE0); assay: E. coli SSB displacement from DNA, counter-screen for HCV NS3 helicase inhibitor project, biochemical, fluorescence polarization, NIH Clinical Collection (AID 743271; in the data active means inhibition above about 28%); settings: stronger effect = higher value, concentration not given here
[5] = fluorescence interference in NS3h assay format, artefact control for HCV NS3 helicase inhibitor project, biochemical, NIH Clinical Collection (AID 743272; call rule not given here;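 further: HCV NS3 helicase with a Cy5 labelled single stranded DNA probe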); settings: fluorescence interference counterscreen, stronger effect = lower value
[6] = sensitizers of A549 cells to miR-34 induction, primary screen, imaging, A549 dox-inducible miR-34, nuclei and caspase counts (AID 1347080;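 active means compounds whose cell count with miR-34 switched on is under 0.7 times the count with it off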); settings: A549 miR-34 inducible, Hoechst nuclei count, 48 h
[7] = survival rescue of mitochondrial mutant cells in low glucose, primary screen, MELAS cybrids, Rieske KO mouse fibroblasts, CellTiter-Glo (AID 1508586;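 active means mean z-score across replicates of 1.96 or higher in either the MELAS or the Rieske mutant cell line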;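 further: z relative to plate mean and SD of compound and empty wells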)
[8] = viability rescue of complex I mutant cybrids, primary screen, cell-based, galactose medium, ATP luminescence (AID 1645843;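 active means z-score of at least 1.8 in each of two replicates, scored against plate mean and spread of sample wells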;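 further: positive z means more ATP and so rescue of galactose-driven cybrid death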); settings: complex I mutant cybrid cells, 72 h, stronger effect = higher value
F380Y = assay: modulators of BK channel variants, profiling panel, selectivity assay, cell-based, U2OS BacMam, thallium flux, beta subunits (AID 1259406); settings: at 30 µM;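 further: initial slope of Thallos dye fluorescence rise after thallium is added; log ratio against the mean of 0.3% DMSO vehicle wells on the same plate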
F380Y/beta1 = assay: as above; settings: at 30 µM
F380Y/beta2Delta = assay: as above; settings: at 30 µM
F380Y/beta4 = assay: as above; settings: at 30 µM
[9] = target: Calcium-activated potassium channel subunit alpha-1 (Homo sapiens) + Leucine-rich repeat-containing protein 26 (Homo sapiens) (UniProt Q12791+Q2I0M4); assay: as above; settings: F380Y/Slo1WT/gamma1, at 30 µM
Chain of Calcium-activated potassium channel subunit alpha-1 (Homo sapiens) + Leucine-rich repeat-containing protein 26 (Homo sapiens) (Q2I0M4 whole entry, looked up, one chain of several): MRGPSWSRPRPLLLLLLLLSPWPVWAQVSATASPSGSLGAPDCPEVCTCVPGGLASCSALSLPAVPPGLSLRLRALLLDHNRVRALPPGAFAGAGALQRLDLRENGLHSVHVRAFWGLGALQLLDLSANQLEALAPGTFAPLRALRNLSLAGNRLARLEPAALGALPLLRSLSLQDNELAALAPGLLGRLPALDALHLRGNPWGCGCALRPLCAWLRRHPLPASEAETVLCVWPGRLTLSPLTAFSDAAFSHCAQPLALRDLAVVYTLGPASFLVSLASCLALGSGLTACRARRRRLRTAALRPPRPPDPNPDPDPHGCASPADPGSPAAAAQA

R275C = assay: as above; settings: at 30 µM
R275C/beta1 = assay: as above; settings: at 30 µM
R275C/beta2Delta = assay: as above; settings: at 30 µM
R275C/beta4 = assay: as above; settings: at 30 µM
R275C/Slo1WT/beta2 = assay: as above; settings: at 30 µM
[10] = test system: Neuropilin-2 / VEGF-C interaction (human); assay: inhibitors of NRP2–VEGF-C binding, biochemical, microplate binding format, z-score (AID 743281; call rule not given here); settings: microplate NRP2/VEGF-C binding assay; stronger effect = lower value
[11] = modulation of C. elegans fzo-1 (AID 1259413; call rule not given here;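 further: fzo-1 mutant C. elegans worms in liquid wells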); settings: C. elegans fzo-1 modulator screen, mean read-out; stronger effect = higher value
[12] = stronger effect = lower value, cell number ratio, induced over uninduced
[13] = measured here: relative caspase fold change +Dox/-Dox
[14] = measured here: total cells with miR-34 induction, stronger effect = lower value
[15] = measured here: total cells without miR-34 induction
[16] = MELAS cybrid survival, CellTiter-Glo 48 h, stronger effect = higher value
[17] = Rieske KO mouse fibroblast survival, CellTiter-Glo 72 h

Fc1ccc(C2CCNCC2COc2ccc3c(c2)OCO3)cc1 (stereo not given)
1.42 and 1.09 and 2.45: fold change [6, 13]
active: log fold change Tl+ flux (F380Y) 0.146 | log fold change Tl+ flux (F380Y/beta2Delta) 0.246 | log fold change Tl+ flux (F380Y/beta4) 0.274 | log fold change Tl+ flux (R275C/beta1) 0.254 | log fold change Tl+ flux (R275C/beta2Delta) 0.126 | log fold change Tl+ flux (R275C/beta4) 0.218
6000 and 6830 and 9050: cell count [6, 15]
5960 and 7070 and 8540: cell count [6, 14]
0.26%: viability [1]
inactive: parasite load remaining [1] -4.52% | fluorescence ratio [2] 1 | inhibition [3] -15% | inhibition [4] 3.34% | fluorescence ratio [5] 0.83 | fold change [6, 12] 0.992 and 1.04 and 0.943 | z-score [7, 16] -1.22 | z-score [8] -0.98 and -1.43 | log fold change Tl+ flux (F380Y/beta1) 0.116 | log fold change Tl+ flux [9] 0.0579 | log fold change Tl+ flux (R275C) 0.0588 | log fold change Tl+ flux (R275C/Slo1WT/beta2) -0.0537
0.964: z-score [7, 17]

C=C1/C(=C\C=C2/CCC[C@]3(C)[C@@H]([C@H](C)/C=C/[C@@H](O)C4CC4)CC[C@@H]23)C[C@@H](O)C[C@@H]1O
1.34 and 1.48: fold change [6, 13]
inactive: parasite load remaining [1] 78.1% and 40.9% | fluorescence ratio [2] 0.98 | inhibition [3] -1.98% | inhibition [4] 2.98% | fluorescence ratio [5] 0.97 | fold change [6, 12] 1.11 and 0.946 | z-score [7, 16] 0.67 and -0.148 | z-score [8] -0.655 and -0.545 | log fold change Tl+ flux (F380Y) 0.0327 | log fold change Tl+ flux (F380Y/beta2Delta) 0.0454 | log fold change Tl+ flux (F380Y/beta4) 0.0579 | log fold change Tl+ flux [9] 0.0831 | log fold change Tl+ flux (R275C) -0.0334 | log fold change Tl+ flux (R275C/beta2Delta) -0.0353 | log fold change Tl+ flux (R275C/beta4) 0.0276 | log fold change Tl+ flux (R275C/Slo1WT/beta2) 0.00965
69.5% and 101%: viability [1]
6690 and 9180: cell count [6, 14]
6000 and 9710: cell count [6, 15]
active: log fold change Tl+ flux (F380Y/beta1) 0.217 | log fold change Tl+ flux (R275C/beta1) 0.143
-0.0393 and -0.0428: z-score [7, 17]

COc1cc(/C=C/c2ccc(O)cc2)cc(OC)c1
inactive: parasite load remaining [1] 117% | fluorescence ratio [2] 0.96 | inhibition [3] 5.94% | inhibition [4] 9.14% | fluorescence ratio [5] 0.99 | z-score [10] -1.34 | mean signal [11] 227 | log fold change Tl+ flux (R275C/beta2Delta) -0.000996 | log fold change Tl+ flux (R275C/beta4) 0.05
active: log fold change Tl+ flux (F380Y) -1.03 | log fold change Tl+ flux (F380Y/beta1) -0.986 | log fold change Tl+ flux (F380Y/beta2Delta) -1.01 | log fold change Tl+ flux (F380Y/beta4) -0.813 | log fold change Tl+ flux [9] -0.744 | log fold change Tl+ flux (R275C) -0.927 | log fold change Tl+ flux (R275C/beta1) -0.11 | log fold change Tl+ flux (R275C/Slo1WT/beta2) -0.108
70.6%: viability [1]

CCC(=C(c1ccccc1)c1ccc(OCCN(C)C)cc1)c1ccccc1
active: z-score [7, 16] 5.74
2.28 and 0.707: fold change [6, 13]
4730 and 2790: cell count [6, 14]
inactive: parasite load remaining [1] -1.78% | fluorescence ratio [2] 1.01 | inhibition [3] 0.45% | inhibition [4] 7.15% | fluorescence ratio [5] 0.9 | fold change [6, 12] 0.958 and 0.928 | z-score [8] -0.495 | log fold change Tl+ flux (F380Y) -0.00968 | log fold change Tl+ flux (F380Y/beta1) -0.0043 | log fold change Tl+ flux (F380Y/beta2Delta) -0.0174 | log fold change Tl+ flux (F380Y/beta4) -0.00798 | log fold change Tl+ flux [9] -0.0114 | log fold change Tl+ flux (R275C) -0.00676 | log fold change Tl+ flux (R275C/beta1) -0.0153 | log fold change Tl+ flux (R275C/beta2Delta) -0.0428 | log fold change Tl+ flux (R275C/beta4) 0.00537 | log fold change Tl+ flux (R275C/Slo1WT/beta2) 0.0353
11.9: z-score [7, 17]
31.4%: viability [1]
4930 and 3010: cell count [6, 15]

O=C(OC1C[C@@H]2CC3C[C@H](C1)N2CC3=O)c1c[nH]c2ccccc12 (stereo not given in full)
-0.707: z-score [7, 17]
72.3%: viability [1]
inactive: parasite load remaining [1] 52.7% | fluorescence ratio [2] 1.02 | inhibition [3] -2.84% | inhibition [4] -2.76% | fluorescence ratio [5] 1 | z-score [10] -0.0143 | mean signal [11] 222 | z-score [7, 16] 0.403 | log fold change Tl+ flux (F380Y) 0.0495 | log fold change Tl+ flux (F380Y/beta1) 0.0612 | log fold change Tl+ flux (F380Y/beta2Delta) 0.0379 | log fold change Tl+ flux (F380Y/beta4) 0.00589 | log fold change Tl+ flux [9] -0.004 | log fold change Tl+ flux (R275C) -0.0531 | log fold change Tl+ flux (R275C/beta1) 0.0632 | log fold change Tl+ flux (R275C/beta2Delta) 0.00308 | log fold change Tl+ flux (R275C/beta4) 0.022 | log fold change Tl+ flux (R275C/Slo1WT/beta2) 0.011

CNC(=O)Oc1ccc2c(c1)[C@]1(C)CCN(C)C1N2C (stereo not given in full)
10600: cell count [6, 15]
1.81: fold change [6, 13]
10400: cell count [6, 14]
inactive: parasite load remaining [1] 98.8% | fluorescence ratio [2] 1.1 | inhibition [3] 5.94% | inhibition [4] -0.1% | fluorescence ratio [5] 1.08 | z-score [10] -0.245 | mean signal [11] 259 | fold change [6, 12] 0.976 | z-score [8] -1.49 | log fold change Tl+ flux (F380Y) -0.0388 | log fold change Tl+ flux (F380Y/beta1) -0.0363 | log fold change Tl+ flux (F380Y/beta2Delta) -0.00825 | log fold change Tl+ flux (F380Y/beta4) 0.000651 | log fold change Tl+ flux [9] 0.0144 | log fold change Tl+ flux (R275C) -0.0205 | log fold change Tl+ flux (R275C/beta1) 0.00244 | log fold change Tl+ flux (R275C/beta2Delta) -0.0145 | log fold change Tl+ flux (R275C/beta4) 0.023 | log fold change Tl+ flux (R275C/Slo1WT/beta2) -0.0113
84.5%: viability [1]
